Values without a mark were called inactive. The source made the active and inactive calls.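 The calls were made as follows: active = cell killing with a fitted half-maximal concentration no more than twice the top valid dose used; inconclusive = flat curve with a moderate signal drop, or poor fit; inactive = the rest.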
Experiment: HepG2 cell cytotoxicity, dose response, cytotoxicity control, plate reader, dry powder, set 7 (AID 743313)
Settings: HepG2 viability, ATP luminescence (CellTiter-Glo), 72 h; series mostly up to 26 µM; activity change, negative = cytotoxicity: at the top concentration

Row | SMILES | activity change, negative = cytotoxicity [%] | outcome
1 | Cc1ccc(C(C)C)c(OCCn2c(=S)[nH]c3cccc(Cl)c32)c1 | -14.8 | –
2 | CC(C)(C)c1ccccc1OCCn1c(=S)[nH]c2ccccc21 | -9.42 | –
3 | COc1ccc(OCCn2c(=S)[nH]c3ccccc32)cc1 | -3.91 | –
4 | Cc1ccc(OCCn2c(=S)[nH]c3ccccc32)c(C)c1 | -11.8 | –
5 | Fc1cccc2c1[nH]c(=S)n2CCOc1ccccc1 | – | inactive
6 | Cc1ccc(OCCn2c(C)nc3ccccc32)cc1 | -16.1 | –
7 | Cc1ccc(OCCn2cnc3ccccc32)c(C(C)C)c1 | 6.12 | –
8 | Fc1ccc(OCCn2c(=S)[nH]c3ccccc32)cc1 | -11.5 | –
9 | Cc1ccc(C(C)C)c(OCCn2c(CO)nc3ccccc32)c1 | -9.48 | –
10 | Cc1ccc(C(C)C)c(OCCn2c(=S)[nH]c3cc(F)ccc32)c1 | -22.7 | –
11 | Cc1ccc(C(C)C)c(OCCn2c(=S)[nH]c3ccc(F)cc32)c1 | -15.2 | –
12 | Cc1cccc(OCCn2c(=S)[nH]c3ccccc32)c1C | -6.93 | –
13 | Cc1cccc2[nH]c(=S)n(CCOc3ccccc3)c12 | -4.27 | –
14 | Cc1ccc(C)c(OCCn2c(=S)[nH]c3ccccc32)c1 | -18.1 | –
15 | c1ccc(OCCn2cnc3ccccc32)cc1 | -12.9 | –
16 | CC(C)c1ccccc1NCCn1c(=S)[nH]c2ccccc21 | -21.6 | –
17 | Cc1ccc(C(C)C)c(OCCn2c(=S)[nH]c3ccccc32)c1 | – | inactive
18 | Cc1ccc(C(C)C)c(OCCn2c(=S)[nH]c3c(F)cccc32)c1 | 0.666 | –
19 | S=c1[nH]c2ccccc2n1CCOc1ccccc1Cl | -11.6 | –
20 | CCOc1ccc(OCCn2c(=S)[nH]c3ccccc32)cc1 | -11.2 | –
21 | CC(C)c1ccccc1OCCn1c(=S)[nH]c2ccccc21 | -18.4 | –
22 | CC(C)(C)c1ccc(OCCn2c(=S)[nH]c3ccccc32)cc1 | -18.1 | –
23 | S=c1[nH]c2ccccc2n1CCOc1ccccc1 | -9.79 | –
24 | Cc1ccc(C(C)C)c(OCCn2c(=S)[nH]c3c(C)cccc32)c1 | -17.4 | –
25 | Cc1ccc(OCCn2cnc3ccccc32)cc1 | -8.55 | –
26 | Cc1cccc(OCCn2c(=S)[nH]c3c(F)cccc32)c1 | – | inactive
27 | Fc1ccc2c(c1)[nH]c(=S)n2CCOc1ccccc1 | – | inactive

— PubChem BioAssay AID743313 (Broad Institute, 2014)
